Experimental data: PubChem BioAssay (Tox21)
Results filed as inconclusive are left out. Calls of active or inactive are those of the source. The call rests on the fitted dose curve.

target: D(2) dopamine receptor (Homo sapiens) (UniProt P14416); assay: Dopamine D2 receptor (DRD2) small molecule agonists, cell-based qHTS assay (AID 1963594); details: HEK293-DRD2 cAMP HTRF, agonist mode, 30 min; series mostly up to 92.4 µM; activation: at the top concentration; further: nearly all actives have a fitted effect of over 35% in size
Sequence (P14416 whole entry, looked up): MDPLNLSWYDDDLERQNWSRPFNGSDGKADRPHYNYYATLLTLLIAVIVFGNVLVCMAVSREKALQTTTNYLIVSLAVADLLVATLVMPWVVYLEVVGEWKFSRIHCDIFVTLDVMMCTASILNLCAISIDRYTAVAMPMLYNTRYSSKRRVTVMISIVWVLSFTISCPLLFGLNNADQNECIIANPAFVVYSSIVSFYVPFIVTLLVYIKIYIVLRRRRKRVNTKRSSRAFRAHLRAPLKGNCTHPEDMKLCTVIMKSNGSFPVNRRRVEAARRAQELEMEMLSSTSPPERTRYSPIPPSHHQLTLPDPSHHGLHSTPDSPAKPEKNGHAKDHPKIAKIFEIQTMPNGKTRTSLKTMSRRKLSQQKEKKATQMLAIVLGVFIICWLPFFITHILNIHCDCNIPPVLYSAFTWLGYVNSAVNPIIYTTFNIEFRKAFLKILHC
Excerpt: National Center for Advancing Translational Sciences [NCATS]
Division of Preclinical Innovation [DPI]
U.S. Environmental Protection Agency [EPA]
National Institutes of Environmental Health Sciences [NIEHS]
National Toxicology Program [NTP]
U.S. Food and Drug Administration [FDA]
DRD2 is the D2 subtype of the dopamine receptor, which is coupled to Gi subtype of G protein-coupled receptor. This G protein-coupled receptor inhibits adenylyl cyclase activity. The DRD2-HEK293 cell line stably expressing D2 dopamine receptor can be used for screening agonists and antagonists of interactions between D2 and its ligands. The Hek293-DRD2 cAMP assay is based on HTRF technology. It measures changes of cAMP accumulation in response to Gi coupled GPCR activation or inhibition.
Tox21 Assay Protocol Summary:
DRD2-Hek293 cells were dispensed at 600 cells/3uL/well in 1536-well white plates using a Multidrop Dispenser. After the assay plates were incubated at a 37 C/5% CO2 incubator for 24 h, 1 uL of Ro20-1724 at final concentration of 0.1 mM was transferred to the assay plate by a Flying Reagent Dispenser. Following Ro20-1724 addition, 23 nL of compound dissolved in DMSO, positive controls or DMSO only was added to the assay plates via Wako pintool station. The assay plates were incubated at room temperature for 10 min. Next, 1 uL of NKH477 at 200nM was added into the plates. After the assay plates were incubated at room temperature for an additional 30 min, 2.5 ul/well of cAMP-d2 and 2.5 ul/well of anti-cAMP-cryptate were added respectively into the assay plates using a Flying Reagent Dispenser. The plates were incubated at room temperature for 1 h. The fluorescence intensity in the plates was measured at 340 nm excitation and 665 & 620 nm emission by an Envision plate reader.
On the % scale 0 is the no-effect control and ±100 the full control effect.

Compound	activation	Potency
COCCOCCOCCOCCOC	2.24% (inactive)	
CC(C)C(=O)Nc1cccc(C2CN3CCSC3=N2)c1 (stereo not given)	-1.39% [at 42.5 µM] (inactive)	
CCOC(=O)c1ccc(C)cc1	1.98% (inactive)	
Cc1ccccc1S(N)(=O)=O	7.05% (inactive)	
CCCCCCCCCCCCOCCO		inactive
CC1(C)[C@H]2CC[C@](C)(C2)[C@H]1O	3.38% (inactive)	
O=[N+]([O-])c1cncn1CCN1CCOCC1	-12% [at 42.5 µM] (inactive)	
CC(c1cc2ccccc2s1)N(O)C(N)=O (stereo not given)		inactive
CC12CCC(C1)C(C)(C)C2O (stereo not given)	-0.675% (inactive)	
COC(c1ccccc1)(c1ccccc1)[C@H](Oc1nc(C)cc(C)n1)C(=O)O	11% [at 42.5 µM] (inactive)	
CCO[Si](C)(OCC)OCC	-0.149% (inactive)	
Oc1ccc2c(c1)OC[C@@H](N1CCC(O)(c3ccc(F)cc3)CC1)[C@H]2O	9.53% [at 42.5 µM] (inactive)	
C=C(c1ccc(C(=O)O)cc1)c1cc2c(cc1C)C(C)(C)CCC2(C)C		inactive
Cc1ccccc1S(=O)(=O)O	-0.227% (inactive)	
O=C(NCN1CCOCC1)c1cnccn1	-6.35% [at 42.5 µM] (inactive)	
O=C(c1ccccc1)c1ccccc1O		inactive
O=C(C(=O)c1ccco1)c1ccco1	1.28% (inactive)	
NCCCN1CCN(CCCN)CC1	-9.84% (inactive)	
C=CCOC(=O)CCCCCC	2.8% (inactive)	
C=CCc1cc(OC)c(O)c(C(=O)NCCO)c1	-1.04% [at 42.5 µM] (inactive)	

Compound	activation	Potency
c1ccc(Nc2cccc3ccccc23)cc1		inactive
CC(C)(CCC(=O)O)C(=O)O	1.77% (inactive)	
CCC(=O)O[C@@H]1C[C@H]2CC[C@]1(C)C2(C)C	-0.942% (inactive)	
CC(C)CCCCCOC(=O)CS	0.113% (inactive)	
C[C@@H]1CCN(C(=O)[C@H](CCCN=C(N)N)NS(=O)(=O)c2cccc3c2NC[C@H](C)C3)[C@@H](C(=O)O)C1	-20.2% [at 42.5 µM] (inactive)	
C[C@@H]1CCC[C@H](C)N1	-4.58% [at 42.5 µM] (inactive)	
CCc1cccc(CC)c1NC(=O)C(=O)O	5.04% (inactive)	
C=C(C)C(=O)OCCOP(=O)(O)O	0.928% (inactive)	
C=CC(=O)O[C@H]1C[C@@H]2CC[C@@]1(C)C2(C)C	0.31% (inactive)	
CC(C)=CCC/C(C)=C/C(=O)O	3.87% (inactive)	
O=c1[nH]c(=O)n([C@H]2CCCO2)cc1F		inactive
CCC(C(=O)NC(N)=O)c1ccccc1 (stereo not given)	5.97% (inactive)	
CCN(CC)CCN	-2.32% [at 42.5 µM] (inactive)	
O=CC1CC1	-3.25% (inactive)	
CCCCC(CC)COC(=O)CCCCCCCC(=O)OCC(CC)CCCC (stereo not given)		inactive
C=CCCCCCCCCC(=O)OCCCC	2.49% (inactive)	
Nc1nccs1	0.704% (inactive)	
Nc1ccc([N+](=O)[O-])c(C(F)(F)F)c1	-3.38% [at 42.5 µM] (inactive)	
COC(=O)c1ccccc1C	0.632% (inactive)	
Cc1cc(C)c(N=Nc2c(O)c(S(=O)(=O)O)cc3cc(S(=O)(=O)O)ccc23)cc1C	4.98% [at 8.39 µM] (inactive)	
